High-throughput results as filed in PubChem.
The list is not random: actives were taken first. Their share in the collection is about 3.8%.
ERa SRC1 inh: ER-alpha (human) coactivator binding inhibition. P03372. TR-FRET ER-alpha LBD / SRC-1 peptide, estradiol-bound. inhibition, % at 25.6 µM. 86,000 tested, 1.7% active. AID 629; in the data active = inhibition above about 50%;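 note: 0% = receptor plus peptide control and 100% = peptide only without receptor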
Smad3 FoxH1 inh: Smad3 (human) transcription factor binding inhibition; TR-FRET Smad3/Dy647-FoxH1 peptide binding, europium anti-His; inhibition, % at 25 µM; 88,000 tested, 0.29% active; AID 630;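 active = compounds that reduce the energy-transfer binding signal between the protein and its labelled peptide by more than half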;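 note: 0% = Smad3 plus labelled peptide maximal FRET and 100% = peptide-only background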
ERa SRC1 pot: ER-alpha (human) coactivator binding potentiation; P03372; TR-FRET ERalpha-LBD/SRC-Cy5 coactivator binding, 2 h; 100 = basal binding, no effect; coactivator binding (% of control), % at 25.6 µM; 86,000 tested, 1.3% active; in the data active = activity above about 200%;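 note: binding measured in presence of low estradiol as agonist stimulus; 0% = peptide alone without receptor and 100% = receptor with peptide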
ERb coact inh: ER-beta (human) coactivator binding inhibition. TR-FRET ER-beta LBD / SRC1-Cy5 peptide binding; receptor agonist-loaded with 1 µM estradiol. inhibition, % at 25.6 µM. 86,000 tested, 1.3% active;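 active = compounds whose percent inhibition of the receptor-coactivator binding signal exceeds about 50% in the single-dose screen, limit read from the data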;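 note: 0% = receptor plus peptide wells without compound and 100% = peptide-only wells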
Target sequence (Q92731 whole entry, looked up, the tested form may be a part): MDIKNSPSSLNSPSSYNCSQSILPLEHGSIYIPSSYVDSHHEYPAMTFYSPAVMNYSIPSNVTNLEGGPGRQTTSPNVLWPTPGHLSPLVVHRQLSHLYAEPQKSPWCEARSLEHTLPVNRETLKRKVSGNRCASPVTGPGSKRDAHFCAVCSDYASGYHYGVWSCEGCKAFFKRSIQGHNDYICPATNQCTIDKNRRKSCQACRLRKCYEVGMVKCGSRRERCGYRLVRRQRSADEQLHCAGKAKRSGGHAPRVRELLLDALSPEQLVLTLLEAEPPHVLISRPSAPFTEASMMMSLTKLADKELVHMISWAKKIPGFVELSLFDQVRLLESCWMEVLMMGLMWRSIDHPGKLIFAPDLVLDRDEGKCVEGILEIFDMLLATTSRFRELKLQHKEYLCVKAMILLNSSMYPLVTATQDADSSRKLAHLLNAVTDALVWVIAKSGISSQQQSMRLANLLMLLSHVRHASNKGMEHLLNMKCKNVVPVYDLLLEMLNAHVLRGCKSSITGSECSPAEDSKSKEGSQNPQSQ
Candida biofilm: kills Candida albicans biofilms; inhibition, % at 6 µM; C. albicans biofilm + clotrimazole, Alamar Blue; 85,000 tested, 0.14% active;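 active = inhibition above 20%; inactive = inhibition below 20%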;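 note: preformed 24 hr biofilms exposed to compound for 48 hr; 0% = biofilm without compound and 100% = blank killed by clotrimazole plus chlorhexidine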
The depositor's hits bear a star; nt = not tested or not shown; [ ] = dose if it differs, or a comment.

SMILES | ERa SRC1 inh | Smad3 FoxH1 inh | ERa SRC1 pot | ERb coact inh | Candida biofilm
c1ccc(-c2cn3c(n2)SCC3)cc1 | -8.0 | 3.8 | 103.2 | -0.9 | 0.3
O=C(CSc1nc2c(c(=O)n1-c1ccc(Br)cc1)SCC2)Nc1nccs1 | 59.4* | -7.8 | 152.2 | 24.8 | 3.4
CC1(C)OC[C@@H]2O[C@H](n3cnc4c(N)nc(Cl)nc43)[C@H](OS(C)(=O)=O)[C@H]2O1 | nt | 36.6 | nt | nt | nt
CC(Cc1ccc(O)c(O)c1)C(C)Cc1ccc(O)c(O)c1 (centres undefined) | 65.9* | 4.3 | 40.3 | 82.8*[fluorescence artefact?] | 12.2
O=C(O)c1ccc([N+]2=Cn3c(nc4ccccc43)C2)cc1 | nt | -3.8 | nt | nt | nt
O=C1c2ccccc2-c2onc3ccc(NCCCn4ccnc4)c1c23 | 69.9*[fluorescence artefact?] | 3.7 | 89.1 | 27.0 | 7.4
CCOc1cccc(-c2nnc3sc(-c4ccc(C)cc4)nn23)c1 | 4.0 | -4.9 | 101.0 | 14.2 | 6.6
NC(=O)C[C@H](N)C(N)=O | nt | 1.3 | nt | nt | nt
Cc1nnc(SCc2nnc(-c3ccccc3Br)o2)n1-c1ccccc1 | 44.4 | 1.5 | 78.2 | 27.7 | -1.6
CCN(CC)C[C@@H](O)c1ccc2ccc3ccccc3c2c1 | nt | -10.9 | nt | nt | nt
CC12CC3(C)CC(C)(C1)CC(C(=O)Nc1nn[nH]n1)(C2)C3 | 3.0 | -10.8 | 79.3 | 14.3 | -8.3
CC(=O)Nc1cc2c(cc1C(=O)c1ccccc1)OCCO2 | 28.0 | 7.2 | 66.8 | 62.9* | 6.0
COc1ccc2c(Cl)cc(NC(=S)Nc3ccccc3)nc2c1 | nt | -0.7 | nt | nt | nt
COc1ccc(-n2c(SCC(=O)c3c(N)n(C)c(=O)n(C)c3=O)nc3ccccc32)cc1 | 11.0 | 10.1 | 72.6 | 15.2 | 5.2
Clc1ccccc1-c1nnc2sc(-c3ccncc3)nn12 | -7.5 | 6.1 | 106.3 | -10.0 | 3.6
Cc1cc(C(=O)COc2ccc3ccc(=O)oc3c2)c(C)n1Cc1cccs1 | 58.2*[fluorescence artefact?] | -19.8 | 347.1*[fluorescence artefact?] | 36.5 | 6.3
CCOC(=O)N1CCN(c2cc(=O)n(-c3ccccc3Cl)c(=O)[nH]2)CC1 | 0.0 | -5.2 | 123.3 | 74.5*[fluorescence artefact?] | 2.1
Cc1cc(C(=O)NNC(=S)NC(=O)/C=C/c2ccccc2Cl)n[nH]1 | 19.4 | -1.5 | 77.9 | 12.5 | 6.9
Cc1cc(Cl)c(S(=O)(=O)Nc2ccc3c(c2)OCO3)cc1OCC(=O)NC1CCCCC1 | 7.8 | -8.0 | 80.2 | 6.7 | 5.1
O=c1c2c([nH]c3ccccc13)C(=C1CCCC1)CC2 | 76.7*[fluorescence artefact?] | 7.2 | 21.7 | 84.1* | 3.5
Cc1ccc2nc(/C(C#N)=C\c3ccc(N4CCCCC4)c([N+](=O)[O-])c3)[nH]c2c1 | 82.0* | 6.1 | 73.7 | 35.7 | 4.4
Cc1ccc(C(=O)CN2CCC(NC(=O)C3CCCCC3)CC2)cc1 | 6.9 | -2.6 | 604.7*[fluorescence artefact?] | 1.4 | -1.5
OC[C@@H]1O[C@H](N2CCN([C@@H]3O[C@H](CO)[C@@H](O)[C@H](O)[C@H]3O)CC2)[C@@H](O)[C@H](O)[C@H]1O | nt | 31.8 | nt | nt | nt
Cc1sc2nc(C(C)Nc3ccccc3N3CCOCC3)[nH]c(=O)c2c1C (centres undefined) | -12.2 | -2.8 | 253.9* | -4.6 | 2.9
COc1cc(C(c2sc3nc(C)nn3c2O)N2CCN(c3ccccc3)CC2)cc(OC)c1OC (centres undefined) | 83.2*[fluorescence artefact?] | 3.3 | 106.7 | -6.5 | 1.8
SMILES | ERa SRC1 inh | Smad3 FoxH1 inh | ERa SRC1 pot | ERb coact inh | Candida biofilm
CCOC(=O)c1ccc(-n2c(C)nc3c(cnn3-c3ccccc3Cl)c2=O)cc1 | -1.8 | 8.7 | 103.9 | -7.9 | 4.1
O=C1c2oc3ccccc3c(=O)c2C(c2ccc(Br)cc2)N1c1ncccn1 (centres undefined) | 39.1 | -36.2 | 316.0* | 27.3 | 8.3
CCOc1cc(C2c3c(oc4cc(C)c(Cl)cc4c3=O)C(=O)N2Cc2ccco2)ccc1O (centres undefined) | 83.9*[fluorescence artefact?] | 0.9 | 105.7 | 46.2 | 0.5
Cc1noc(C)c1CSCC(=O)OCC(=O)Nc1sccc1C#N | 55.0*[fluorescence artefact?] | 11.4 | 54.3 | 54.3* | 4.3
Cc1cc(NC(=O)CSc2nc3c(sc4ccccc43)c(=O)n2CCc2ccccc2)n[nH]1 | 50.5*[fluorescence artefact?] | -190.5 | 130.6 | 37.2 | 0.6
O=C(Nc1ccc([N+](=O)[O-])cc1)/C(=C/c1cccc([N+](=O)[O-])c1)NC(=O)C1CCCCC1 | 2.6 | -75.4 | 88.3 | 30.7 | 12.9
Cc1ccccc1NC(=O)Cc1nc(CSc2nnc(-c3ccc4c(c3)OCO4)o2)cs1 | -4.9 | 1.1 | 125.3 | -2.2 | 2.5
Cn1c(=O)c2c(nc(N/N=C/c3ccccc3C(=O)O)n2C)n(C)c1=O | nt | 9.9 | nt | nt | nt
Cn1c(=O)cc(SCC(=O)NCC2CCCO2)c2ccc(Cl)cc21 (centres undefined) | 3.1 | 50.5*[fluorescence artefact?] | 104.2 | 5.0 | 2.4
C=CCc1cccc2cc(C(=O)NCc3cccnc3)c(=O)oc12 | 80.7*[fluorescence artefact?] | 8.0 | 64.5 | 43.8 | 1.6
O=C(Nc1ccncc1)c1cc(F)cc(F)c1 | 4.7 | -1.6 | 110.8 | -6.4 | 5.0
CCCCSc1nc(O)c(C2OC(=O)c3c2ccc(OC)c3OC)c(=O)n1C (centres undefined) | 3.0 | -5.5 | 97.2 | 4.0 | 6.0
COc1ccc(-c2nc3cc(NC(=O)c4ccc5c(c4)OCO5)ccc3o2)cc1 | 39.8 | -5.7 | 412.2*[fluorescence artefact?] | 43.5 | -3.4
Cn1c(=O)c2c(nc(SCCN3CCOCC3)n2Cc2ccccc2Cl)n(C)c1=O | 3.2 | -1.0 | 103.7 | -13.5 | 3.4
CCC1CCCCN1CCNC(=O)CCS(=O)(=O)c1ccc(Br)cc1 (centres undefined) | 4.8 | 1.9 | 102.7 | -3.4 | 5.7
Cc1ccc2nc(/C(C#N)=C/c3cn[nH]c3-c3ccc(F)cc3)[nH]c2c1 | -11.7 | 5.1 | 97.5 | -13.2 | -4.2
CCOCCCNC(=O)c1c[nH]c2ccc(S(=O)(=O)Nc3cccc(OC)c3)cc2c1=O | 52.9* | 11.6 | 31.6 | 16.5 | -2.8
O=C(C[n+]1ccc2ccccc2c1)c1ccc2ccc3ccccc3c2c1 | nt | 81.3* | nt | nt | nt
CC(=O)Nc1cccc(OCC(O)Cn2cnc3ccccc32)c1 (centres undefined) | 2.9 | 3.8 | 107.5 | 3.6 | 10.2
CC(C)(C)COS(=O)OCC(C)(C)C | nt | 3.4 | nt | nt | nt
Cc1cc(C)cc(-n2c(=O)c3sccc3n(CC(=O)NCc3ccco3)c2=O)c1 | -2.0 | -1.6 | 103.5 | 79.9*[fluorescence artefact?] | 12.0
O=C(CCN1CCOCC1)Nc1ccc(F)cc1F | nt | -8.0 | nt | nt | nt
C[C@H]1CCCC2(CC[N+](C)(CCC[N+](C)(C)C)CC2)C1 (some centres undefined) | nt | 14.5 | nt | nt | nt
c1ccc(/C(=N\Nc2nc3ccccc3s2)c2ccccn2)cc1 | nt | 19.7 | nt | nt | nt
Cn1c(C(=O)NCc2cccs2)cc2c(=O)n(C)c3ccccc3c21 | -1.0 | 29.6 | 512.8*[fluorescence artefact?] | 7.5 | 1.3
SMILES | ERa SRC1 inh | Smad3 FoxH1 inh | ERa SRC1 pot | ERb coact inh | Candida biofilm
CN(CCNC(=O)c1cc2c(=O)n(C)c3ccccc3c2n1C)Cc1ccccc1 | 16.2 | 6.6 | 95.5 | -1.4 | -2.2
CCOC(=O)Cc1csc(NC(=O)Cc2cccs2)n1 | 90.5*[fluorescence artefact?] | 0.8 | 19.4 | 74.5* | 9.7
Brc1ccc2c(c1)c1nc3ccccc3nc1n2CCN1CCOCC1 | 55.8*[fluorescence artefact?] | 10.0 | 99.5 | 44.8 | 12.9
CS[C@@H](CC(=O)O)C(=O)O | nt | -1.2 | nt | nt | nt
Cn1c(=O)oc2cc(S(=O)(=O)N3CCCC(C(=O)NC4CCCc5ccccc54)C3)ccc21 (centres undefined) | 15.8 | -0.8 | 79.9 | 51.1*[fluorescence artefact?] | 8.8
O=C(O)c1[nH]c2ccccc2c1-c1ccccc1 | 20.2 | 80.0*[fluorescence artefact?] | 79.8 | 3.3 | 3.2
O=C(O)/C(=C\c1ccccc1)Cc1ccccc1 | nt | 13.9 | nt | nt | nt
COCCCn1c2nc3ccccc3nc2c2c(=O)n(-c3ccccc3OC)cnc21 | 0.1 | 0.6 | 92.2 | 1.1 | 11.4
CCN1CCN(Cc2ccc(NC(=O)Nc3cccs3)cc2)CC1 | 40.3 | -6.8 | 70.6 | 71.8*[fluorescence artefact?] | -0.2
